Test results: PubChem BioAssay (NCI)
This is part of a sample that, as a whole, favours compounds with a hit. Of some 79,000 tested, about 15% had one in any assay. Values without a mark were called inactive. The source made the active and inactive calls. Rule as the data show it: active = growth inhibition above about 70%; inactive = the rest. *1 amine or outer side, *2 acyl side, *3 side chain or, on linkers, in order; H or OH if unused. Where a SMILES comes first, the peptide text is derived from it. Bridges are numbered along the chain shown (N, C = ends). Roman numbers before positions name the chains, in order. [ ]: non-standard residue; d: D form. The star is where a group is joined. Actinocin(9to1) = Cc1c2oc3c(C)ccc(C(=O)[*:1])c3nc-2c(C(=O)[*:2])c(N)c1=O; X13 = O=C1CC(C(=O)[*:2])N([*:1])C1; NMeV = CN[CH](C(=O)O)C(C)C; Cbz = O=C(OCc1ccccc1)*; Sar = CNCC(=O)O

Columns and labels:
[1] = NCI Yeast Anticancer Drug Screen. Data for the rad50 strain (AID 155);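 also: 0% = growth of vehicle-only cultures of the same strain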; settings: S. cerevisiae rad50 strain growth inhibition; at 50.0 µM; hits give high values
In short: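 Inhibition values express reduced yeast growth in compound-treated cultures relative to vehicle-treated controls.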

[2] = NCI Yeast Anticancer Drug Screen. Data for the mec2-1 strain (AID 157); settings: S. cerevisiae mec2-1 strain, at 50.0 µM, hits give high values
In short: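 Yeast mec2-1 mutant treated with compound. Readout: growth inhibition vs vehicle controls.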

[3] = NCI Yeast Anticancer Drug Screen. Data for the sgs1 mgt1 strain (AID 161);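 also: 0% = growth of cultures given vehicle only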; settings: S. cerevisiae sgs1 mgt1 strain, at 50.0 µM, hits give high values
In short: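 Test agents were incubated with a DNA-repair-mutant yeast strain. Growth was then read and compared against vehicle-treated controls.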

[4] = NCI Yeast Anticancer Drug Screen. Data for the cln2 rad14 strain (AID 165);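 also: 0% = growth equal to vehicle treated cultures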; settings: S. cerevisiae cln2 rad14 strain, at 50.0 µM, hits give high values
In short: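 cln2 rad14 yeast strain; compound exposure; growth inhibition read vs vehicle controls.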

[5] = NCI Yeast Anticancer Drug Screen. Data for the bub3 strain (AID 167); settings: S. cerevisiae bub3 mutant strain, at 50.0 µM, hits give high values
In short: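 Steps: expose the mutant yeast strain to compound; grow alongside vehicle-treated cultures; measure growth; express inhibition against the vehicle cultures.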

[6] = NCI Yeast Anticancer Drug Screen. Data for the mlh1 rad18 strain (AID 175); settings: S. cerevisiae mlh1 rad18 strain growth inhibition; at 50.0 µM; hits give high values
In short: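 Yeast w/ defined DNA-repair lesions; compound exposure; growth vs vehicle controls → % inhibition.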

| SMILES | growth inhibition [1] | growth inhibition [2] | growth inhibition [3] | growth inhibition [4] | growth inhibition [5] | growth inhibition [6] |
| --- | --- | --- | --- | --- | --- | --- |
| Cc1c2oc3c(C)ccc(C(=O)NC4C(=O)NC(C(C)C)C(=O)N5CC(=O)CC5C(=O)N(C)CC(=O)N(C)C(C(C)C)C(=O)OC4C)c3nc-2c(C(=O)NC2C(=O)NC(C(C)C)C(=O)N3CC(=O)CC3C(=O)N(C)CC(=O)N(C)C(C(C)C)C(=O)OC2C)c(N)c1=O (stereo not given) (I: TV[X13][Sar][NMeV] / II: TV[X13][Sar][NMeV]; ester I:1-I:C, II:1-II:C; linker I:N-II:N via Actinocin(9to1); configuration not given here) | -22.6% | -1.65% | -3.1% | 52.4% | -3.25% | -42.8% |
| Cc1ccc(S(=O)(=O)OI(O)CC(F)(F)F)cc1 | -39.1% | 15.5% | -2.5% | -2.05% | 6.5% | 25.9% |
| OCCCC1CCN(CCO)CC1 | -22.2% | -27.5% | -18.8% | 1.3% | -8.7% | -10.3% |
| COc1ccc(Nc2cnc3cc(N)ccc3n2)cc1OC | -15.3% | -21.6% | -38.5% | -8.35% | -30.3% | 1.7% |
| O=C(O)C/C(=C\c1ccccc1)C(=O)O | -3.15% | -25.9% | -17.4% | 4% | -24.2% | -30.9% |
| COc1cc(OC)c(N=Nc2c(C)nc(N)nc2-c2ccccc2)cc1Cl | 44.6% | 5.45% | 19.2% | 20.3% | 4.6% | 23.9% |
| N#CC1(Cc2ccccc2)c2ccccc2-c2ccccc21 | 34.2% | 27.8% | 28.8% | 1.85% | 24.9% | 45% |
| CC(C)NC1(C#N)CCN(Cc2ccccc2)CC1 | -29.8% | -45.1% | -41.4% | 10.2% | -29.1% | -37.5% |
| COc1cc2nncc(SCc3ccc(Cl)cc3)c2cc1OC | -1% | 4.2% | -0.55% | -11% | 15.5% | 4.05% |
| C=NNC(=O)c1ccncc1 | -10.4% | -6.1% | 6.4% | -37.5% | 12.8% | 5.9% |
| CN1COc2c(ccc3c4c(ccc23)CN(C)CO4)C1 | 3.15% | 17.9% | 16.6% | -47% | 1.75% | 35.4% |
| CC(=O)NNc1nc(C)c(C(=O)/C=C/C=C/c2ccccc2)s1 | -3.8% | 39% | 10.7% | 10.3% | 13.1% | -21.8% |
| C=C(C(=C)P(=S)(c1ccccc1)c1ccccc1)P(=S)(c1ccccc1)c1ccccc1 | -10% | -10.7% | -37.1% | -7.15% | -5.8% | -16.3% |
| O=C(NCCCl)NC(C1CC1)C1CC1 | 13.1% | -2.9% | 6.45% | -58.1% | 13.4% | -3.95% |
| O=NN(Cc1ccc(Cl)cc1)NC1=NCCN1 | 5.55% | 14.3% | 3.75% | -3.65% | 15.2% | 29.6% |
| CCOC(=O)C1CC1c1c(C)c2cc3[nH]c(cc4nc(cc5nc(cc1[nH]2)C(C)=C5CCC(=O)OC)C(CCC(=O)OC)=C4C)c(C)c3C1CC1C(=O)OCC (stereo not given) | -7.25% | 36.5% | 29.5% | -19.4% | -6.15% | 39.2% |
| O=[N+]([O-])c1cccc(S/N=C/c2ccccc2)c1 | 98.8% (active) | 98.4% (active) | 99% (active) | 92.3% (active) | 98.5% (active) | 98.8% (active) |
| CC(C)(C)OC(=O)Cn1ncn(NC(=O)Cc2ccccc2)c1=S | -27.6% | -23.9% | 1.05% | -37.2% | -33.5% | -15.7% |
| CC(C)CCCC(C)C1CCC2C3CC=C4CC(OC5CCC6(C)C(=CCC7C6CCC6(C)C(C(C)CCCC(C)C)CCC76)C5)CCC4(C)C3CCC12C (stereo not given) | -0.05% | -12.8% | -17.1% | -10.7% | -1.75% | 4.8% |
| Cc1ccc(N=Nc2c(O)c(S(=O)(=O)O)cc3cc(S(=O)(=O)O)ccc23)c(C)c1 | 8.55% | -19.6% | -13.8% | 6.3% | -14% | 2.55% |

| SMILES | growth inhibition [1] | growth inhibition [2] | growth inhibition [3] | growth inhibition [4] | growth inhibition [5] | growth inhibition [6] |
| --- | --- | --- | --- | --- | --- | --- |
| O=C(COc1ccc(Cl)cc1C(=O)O)NCc1ccc([N+](=O)[O-])cc1 | -9.45% | 8.1% | 20.8% | -10.9% | -9.85% | -24.6% |
| Cc1ccc(S(=O)(=O)OC(F)(F)C(F)(F)F)cc1 | 7.8% | 5.05% | 7.95% | -8.15% | -4.05% | 5.5% |
| Cc1ccc(-c2cc(=O)c3cc(C)c(C)c(C(=O)O)c3o2)cc1N | -8.6% | -3.55% | 11.9% | 6.1% | 14.2% | -7.4% |
| CC(Sc1nc2ccc(Cl)cc2[nH]1)C(=O)O (stereo not given) | -11.8% | -4% | -0.9% | -16.9% | 12.9% | -3.85% |
| O=C(O)c1cccc(C#Cc2ccccc2)c1 | 16.7% | 5.25% | 12.5% | -15.4% | 4.55% | 25.1% |
| N=C1C=CC2C(=Nc3ccccc3[N+]2=O)N1Cc1ccncc1 (stereo not given) | -2.9% | 1.3% | -6% | 1.45% | 7.55% | 22.8% |
| CCOC(=O)/C(F)=C/c1cccc(C#N)c1 | 41.6% | -3.35% | 8.1% | 24.7% | 30.7% | 23.9% |
| COc1ccc(CCNC(=S)NC(=O)c2ccc(Cl)c(Cl)c2)cc1OC | 47.6% | 47% | 68.3% | 49.5% | 44.4% | 56% |
| c1ccc2[nH]c(-c3nc4ccccc4s3)cc2c1 | -3.75% | -4.45% | 0.05% | -60.1% | -12% | 1.25% |
| CC(=O)OC(OC(C)=O)c1ncccc1C(=O)OC(C)C | -14.6% | -13.2% | -14.7% | 10.8% | -8.45% | -21.7% |
| CC(NC(=O)C(Cc1ccc(O)cc1)NC(=O)C(C)NC(=O)OCc1ccccc1)C(=O)O (stereo not drawn) (Cbz-Ala-Tyr-Ala-OH; configuration not given here) | 12.2% | 13.3% | 13.7% | -4.25% | -5.8% | 16.9% |
| CCCCCCCCCCNC(=O)CCC(NC(=O)c1ccc(N(C)Cc2cnc3nc(N)nc(N)c3n2)cc1)C(=O)NCCCCCCCCCC (stereo not given) | 5.7% | 3.35% | -4.15% | 6.1% | -13.2% | -3.65% |
| Cn1c(=O)oc2cc(Br)ccc21 | -8.9% | 0.7% | -3.1% | 18.9% | 23% | -67.8% |
| CCCCOC(=O)CC(C(=O)OCCCC)N1CCNCC1 (stereo not given) | -0.05% | -9.95% | -4.15% | -50.6% | -1.2% | -3.1% |
| COc1cc(NCCN2CCOCC2)c([N+](=O)[O-])cc1OC | 22.3% | 12.1% | 8.25% | 2.6% | -0.65% | 8.15% |
| Nc1nnc(/C=C/c2ccc(Cl)cc2)o1 | -26.5% | -8.15% | -14.9% | 2.9% | -18.6% | -11.3% |
| O=C(CC1C(=O)Nc2ccccc2S1=O)Nc1ccc(Cl)cc1 (stereo not given) | 41.9% | 38% | 59.8% | 18.4% | 48% | 56.3% |
| O=C(OCc1ccccc1)c1ccc(NCc2cc(O)ccc2O)cc1 | 88.7% (active) | 90.7% (active) | 89.7% (active) | 89.6% (active) | 88% (active) | 92.2% (active) |
| CC1Cn2c(nnc2-c2ccccc2O)S1 (stereo not given) | -14.1% | 0.6% | -3.25% | -2.95% | -15.3% | -12.6% |
| CCCC(=O)C(=O)CCC | -5.25% | -17.4% | 2.3% | -26.1% | -0.15% | -3.45% |
